In PubChem BioAssay (Tox21) one finds Potency and outcome data, which are given here for 13 compounds.

Several values for one entry are separate records, joined by “and”; a condition that tells them apart may be missing. Equal entries are not always repeated. Inconclusive results are not listed. Activity calls are given as the source filed them. Unless noted, calls come from the whole dose curve; as a rule, active = well fitted curve in the direction sought with a large enough effect in the repeat runs; inconclusive = weak or mixed curves; inactive = no such curve, though single readings can be large; an effect the other way counts as inactive or inconclusive.

Test [1] can be described thus: qHTS assay to identify small molecule antagonists of the retinoid-related orphan receptor gamma (ROR-gamma) signaling pathway - cell viability counter screen (AID 1159520). Note: nearly all actives have a fitted effect of over 50% in size. Note: potency is the fitted concentration of half-maximal effect. The procedure, abridged:
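Tet-on ROR gamma CHO cells were given compounds for 2 hr, then doxycycline hyclate at 1 uM final, and incubated 16 hr at 37 C. Viability was measured as ATP content by CellTiter-Glo luminescence.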
For orientation: In qHTS, concentration-response curves come from the screen itself.

For test [2], the target named is Nuclear receptor ROR-gamma (Homo sapiens) (UniProt P51449). The experiment in a line: qHTS assay to identify small molecule antagonists of the retinoid-related orphan receptor gamma (ROR-gamma) signaling pathway (AID 1159521; note: nearly all actives have a fitted effect of over 50% in size; note: potency is the fitted concentration of half-maximal effect). The procedure, abridged: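 CHO Tet-on RORγ, RORE-luc reporter. Cpd 2 h pre-incubation, then dox hyclate 1 uM final, 16 h, 37 C/5% CO2. ONE-Glo luminescence; decrease = antagonist.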

The nature of test [3]: qHTS assay to identify small molecule agonists of the AP-1 signaling pathway - cell viability counter screen (AID 1159525; calls by dose curve; note: nearly all actives have a fitted effect of over 55% in size; note: potency is the fitted concentration of half-maximal effect). The procedure, abridged: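 Same-well cytotoxicity counter screen of the Tox21 10K library in ME-180 cells. The readout is ATP-dependent luminescence after 5 h compound treatment. Data are normalised to DMSO and tetra n-octyl ammonium bromide controls.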

Test [4] deals with Peroxisome proliferator-activated receptor delta (Homo sapiens) (UniProt Q03181). The experiment in a line: qHTS assay to identify small molecule agonists of the peroxisome proliferator-activated receptor delta (PPARd) signaling pathway (AID 743212; calls by dose curve). The procedure, abridged: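 Read-out: beta-lactamase FRET fluorescence after 2 h room-temperature incubation with LiveBLAzer B/G substrate. Cells were HEK293H carrying a UAS-bla reporter for PPARd, treated at 37 C with DMSO-dissolved compounds.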

The nature of test [5]: qHTS assay to identify small molecule antagonists of the peroxisome proliferator-activated receptor delta (PPARd) signaling pathway - cell viability counter screen (AID 743213). Note: nearly all actives have a fitted effect of over 50% in size. Note: potency is the fitted concentration of half-maximal effect. The procedure, abridged:
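CellTiter-Glo was added to PPARd-bla HEK293H wells following 17 h compound treatment in the presence of 300 nM L165041. Luminescence was recorded after 30 min at room temperature.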

The target in test [6] is Peroxisome proliferator-activated receptor delta (Homo sapiens) (UniProt Q03181). Briefly: qHTS assay to identify small molecule antagonists of the peroxisome proliferator-activated receptor delta (PPARd) signaling pathway (AID 743215; active = well fitted inhibition curve with a large enough effect in the signal ratio in the repeat runs, not every such curve was filed as active; the % refers to the signal ratio;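 note: cells stimulated with agonist L165041 at 300 nM final during compound exposure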; note: potency is the fitted concentration of half-maximal effect). The procedure, abridged:
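Screen format: qHTS, antagonist mode. HEK293H PPARd-bla cells received compound and 300 nM L165041 (final), 17 h, 37 C. Beta-lactamase detected via FRET substrate fluorescence, 2 h, room temperature.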

Test [7] is described as follows: qHTS assay to identify small molecule agonists of the farnesoid-X-receptor (FXR) signaling pathway - cell viability counter screen (AID 743218). Note: nearly all actives have a fitted effect of over 45% in size. Note: potency is the fitted concentration of half-maximal effect. The procedure, abridged: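 Same-well cytotoxicity check on FXR-UAS-bla HEK 293T cells: 5 h attachment, 16 h compound at 37 C, CellTiter-Glo luminescence read at room temperature after 30 min.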
The target in test [8] is Bile acid receptor (Homo sapiens) (UniProt Q96RI1). The experiment in a line: qHTS assay to identify small molecule agonists of the farnesoid-X-receptor (FXR) signaling pathway (AID 743220; active = well fitted activation curve with a large enough effect in the signal ratio in the repeat runs, not every such curve was filed as active; the % refers to the signal ratio). The procedure, abridged: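 FXR-UAS-bla HEK 293T cells carrying a UAS-driven beta-lactamase reporter were plated for 5 h at 37C/5% CO2, then exposed to DMSO-dissolved Tox21 10K compounds for 16 h at 37C. A LiveBLAzer B/G FRET substrate was loaded for 2 h at room temperature before fluorescence reading.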

For test [9], the target named is Vitamin D3 receptor (Homo sapiens) (UniProt P11473). The experiment in a line: qHTS assay to identify small molecule agonists of the vitamin D receptor (VDR) signaling pathway (AID 743222; calls by dose curve). The procedure, abridged:
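Using LiveBLAzer B/G FRET detection, agonism was scored in VDR-bla cells exposed overnight (16 h, 37C) to DMSO-dissolved compounds; substrate incubation was 2 h at room temperature.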

A short description of test [10]: qHTS assay to identify small molecule agonists of the vitamin D receptor (VDR) signaling pathway - cell viability counter screen (AID 743224). Note: potency is the fitted concentration of half-maximal effect; nearly all actives have a fitted effect of over 50% in size. The method in brief: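 Counter screen for cytotoxicity: VDR-bla cells at 2,000 cells/well, 16 h compound exposure, then CellTiter-Glo luminescence after the beta-lactamase measurement.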
Test [11] in a line: qHTS assay to identify small molecule antagonists of the vitamin D receptor (VDR) signaling pathway - cell viability counter screen (AID 743225). Note: nearly all actives have a fitted effect of over 50% in size. Note: potency is the fitted concentration of half-maximal effect. The procedure, abridged: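 Read-out: CellTiter-Glo luminescence measured 30 min after reagent addition at room temperature. Cells were VDR-bla HEK 293T exposed 16 h at 37C, 5% CO2, to compound with 3 nM final calcitriol agonist.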

Test [12] can be described thus: qHTS assay to identify small molecule agonists of the endoplasmic reticulum stress response signaling pathway - cell viability counter screen (AID 1159517; calls by dose curve; note: nearly all actives have a fitted effect of over 50% in size; note: potency is the fitted concentration of half-maximal effect). The method in brief: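 Steps: seed 1,500 ESRE-bla HeLa cells per well; incubate overnight at 37 C, 5% CO2; add compounds in DMSO for 5 hr; run FRET substrate 2 hr RT; add CellTiter-Glo, wait 30 min, read luminescence.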

Test [13] concerns the target Retinoic acid receptor RXR-alpha (Homo sapiens) (UniProt P19793). The experiment in a line: qHTS assay to identify small molecule agonists of the RXR signaling pathway (AID 1159527; calls by dose curve; note: nearly all actives have a fitted effect of over 35% in size). The method in brief: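 Read-out: beta-lactamase FRET ratio (405 nm excitation, 460 and 530 nm emission) after 2 hr substrate loading at room temperature. Cells were RXR-alpha-UAS-bla HEK 293T treated with compounds for 16 hr in 2% charcoal-stripped FBS medium.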

Test [14] is described as follows: qHTS assay to identify small molecule agonists of the peroxisome proliferator-activated receptor delta (PPARd) signaling pathway - cell viability counter screen (AID 743211). Note: potency is the fitted concentration of half-maximal effect; nearly all actives have a fitted effect of over 55% in size. The procedure, abridged:
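HEK293H PPARd-bla, 3000 cells/well; 5 h preincubation 37C/5% CO2; cpd in DMSO, 17 h 37C; B/G FRET substrate 2 h RT; CellTiter-Glo 30 min RT, luminescence.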

Test [15] can be described thus: qHTS assay to identify small molecule antagonists of the farnesoid-X-receptor (FXR) signaling pathway - cell viability counter screen (AID 743221; active = well fitted cell-killing curve with a large enough effect in the repeat runs, not every such curve was filed as active; note: nearly all actives have a fitted effect of over 50% in size; note: potency is the fitted concentration of half-maximal effect). The method in brief:
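Luminescence from CellTiter-Glo measures cytotoxicity in GeneBLAzer FXR-UAS-bla HEK 293T cells. Cells were exposed to compounds with 50 uM chenodeoxycholic acid (final) for 16 h at 37 C, in wells also used for the reporter readout.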

Test [16] in a line: qHTS assay to identify small molecule agonists of the AP-1 signaling pathway (AID 1159526; calls by dose curve).

Sequence of Peroxisome proliferator-activated receptor delta (Homo sapiens) (Q03181 whole entry, looked up): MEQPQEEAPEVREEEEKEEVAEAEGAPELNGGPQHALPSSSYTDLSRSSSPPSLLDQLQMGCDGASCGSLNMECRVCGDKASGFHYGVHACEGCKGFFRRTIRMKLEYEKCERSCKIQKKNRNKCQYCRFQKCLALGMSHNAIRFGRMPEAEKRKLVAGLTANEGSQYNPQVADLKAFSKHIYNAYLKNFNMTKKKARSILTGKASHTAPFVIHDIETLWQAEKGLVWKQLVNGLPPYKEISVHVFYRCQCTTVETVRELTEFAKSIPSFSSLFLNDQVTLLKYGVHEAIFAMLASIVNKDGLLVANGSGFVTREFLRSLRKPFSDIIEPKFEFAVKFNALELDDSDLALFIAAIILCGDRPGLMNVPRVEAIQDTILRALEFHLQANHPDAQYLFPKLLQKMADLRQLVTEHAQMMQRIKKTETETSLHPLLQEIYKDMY
Sequence of Vitamin D3 receptor (Homo sapiens) (P11473 whole entry, looked up): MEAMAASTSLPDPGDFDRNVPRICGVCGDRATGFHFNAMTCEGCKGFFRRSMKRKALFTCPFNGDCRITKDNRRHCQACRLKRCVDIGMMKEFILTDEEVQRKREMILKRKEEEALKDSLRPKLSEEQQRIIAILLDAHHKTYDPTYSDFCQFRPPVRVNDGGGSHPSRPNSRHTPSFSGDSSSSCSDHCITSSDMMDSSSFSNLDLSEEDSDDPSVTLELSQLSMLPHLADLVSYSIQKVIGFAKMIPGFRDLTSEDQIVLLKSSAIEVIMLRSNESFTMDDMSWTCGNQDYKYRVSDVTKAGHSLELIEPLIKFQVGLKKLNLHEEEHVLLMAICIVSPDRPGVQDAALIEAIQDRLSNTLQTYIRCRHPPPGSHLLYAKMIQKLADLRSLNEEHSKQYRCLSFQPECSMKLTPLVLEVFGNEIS
Sequence of Retinoic acid receptor RXR-alpha (Homo sapiens) (P19793 whole entry, looked up): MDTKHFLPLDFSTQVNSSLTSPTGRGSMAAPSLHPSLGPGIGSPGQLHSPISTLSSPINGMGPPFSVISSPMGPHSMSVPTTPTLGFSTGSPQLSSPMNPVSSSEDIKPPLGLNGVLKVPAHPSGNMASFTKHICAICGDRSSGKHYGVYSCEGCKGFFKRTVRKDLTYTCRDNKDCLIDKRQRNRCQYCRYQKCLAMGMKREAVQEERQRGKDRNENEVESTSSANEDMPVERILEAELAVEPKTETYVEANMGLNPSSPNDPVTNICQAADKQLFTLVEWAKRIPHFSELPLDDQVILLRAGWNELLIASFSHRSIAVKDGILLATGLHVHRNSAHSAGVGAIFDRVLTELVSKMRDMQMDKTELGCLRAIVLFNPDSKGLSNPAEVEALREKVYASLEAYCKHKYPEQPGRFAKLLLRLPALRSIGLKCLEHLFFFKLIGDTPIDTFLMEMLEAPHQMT
Sequence of Bile acid receptor (Homo sapiens) (Q96RI1 whole entry, looked up): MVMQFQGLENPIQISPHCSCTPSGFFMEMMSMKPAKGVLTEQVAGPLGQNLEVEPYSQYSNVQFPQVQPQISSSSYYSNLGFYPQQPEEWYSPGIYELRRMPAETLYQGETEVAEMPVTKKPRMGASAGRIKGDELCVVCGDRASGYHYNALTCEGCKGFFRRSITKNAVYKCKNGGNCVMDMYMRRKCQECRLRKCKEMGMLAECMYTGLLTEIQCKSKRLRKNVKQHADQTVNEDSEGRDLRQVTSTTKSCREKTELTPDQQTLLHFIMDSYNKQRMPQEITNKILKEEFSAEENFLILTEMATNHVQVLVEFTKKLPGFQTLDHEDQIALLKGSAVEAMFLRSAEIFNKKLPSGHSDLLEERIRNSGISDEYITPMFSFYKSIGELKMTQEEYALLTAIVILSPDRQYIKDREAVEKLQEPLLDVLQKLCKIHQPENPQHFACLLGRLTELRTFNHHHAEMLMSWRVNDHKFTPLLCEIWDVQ

Turning to `COc1ccc(OC)c(C=O)c1`, the Potency entry in [1], in test [2] and in test [3] was “inactive” throughout.

Regarding `CC(C)(C)c1cc([N+](=O)[O-])cc(C(C)(C)C)c1O`, the Potency result in [4], in [5], in test [6], in test [7], in [9] and in test [12] was “inactive” each time. Further, the Potency result in test [3] was “inactive”. In addition, the call in test [8] and in [13] was inactive. Further, the Potency in test [10] and in test [11] was 12.3 µM (active) throughout.

Consider `Oc1ccc(C2(c3ccc(O)cc3)CCCCC2)cc1`, for which the Potency is 41.3 µM (active) in [14]; 46.4 µM (active) in test [5]; 46.4 µM (active) in test [6]; 23.2 µM (active) in [7]; 46.4 µM (active) in [10]; 36.8 µM (active) in test [11]. In test [12], the Potency is 46.4 µM (active). Further, the Potency entry in test [4] was “inactive”. Moreover, the result in test [8] was inactive.

For `O=[N+]([O-])c1c2ccccc2cc2ccccc12`, the Potency entry in [7], in test [12], in test [1], in test [2] and in test [3] was “inactive” in each case.

Regarding `ClC1=C(Cl)C2(Cl)C3C(Cl)C(Cl)CC3C1(Cl)C2(Cl)Cl` (centres undefined), the Potency in test [5] is 49 µM (active); in test [7], 48.8 µM (active) and 54.9 µM (active); in test [15], 61.6 µM (active); in test [10], 24.5 µM (active) and 17.4 µM (active); in test [11], 54.8 µM (active) and 49 µM (active); in [12], 49 µM (active). Also, the Potency is 68.4 µM (active) in [1]; 27.2 µM (active) and 61.1 µM (active) in test [2]; 24.5 µM (active) and 34.7 µM (active) in test [3]. Also, in test [9], the Potency entry was “inactive”.

As to `CSCCCN=C=S`, the Potency result in test [5], in test [15], in test [9], in test [11], in [2] and in test [3] was “inactive” throughout. Also, in test [16], the Potency entry was “inactive”. In addition, the Potency in [12] is 19.5 µM (active). Besides, the call in test [13] was inactive.

Turning to `O=C(CCl)C(Cl)Cl`, the Potency was 17.5 µM (active) in [14]; 49.4 µM (active) in [6]; 49.4 µM (active) in test [15]; 27.6 µM (active) in test [1]; 6.17 µM (active) in [2]. In addition, in test [12], the Potency result was “inactive”.

With `C=CC(=O)OCC(COC(=O)C=C)(COC(=O)C=C)COC(=O)C=C`, the Potency in test [5] is 12.3 µM (active); in [7], 7.76 µM (active); in [15] it was 21.9 µM (active); in test [10], 7.76 µM (active); in test [11], 6.92 µM (active); in [12] it was 12.3 µM (active). Also, in test [2], the Potency was 3.44 µM (active).

With `CC(Cl)CN(C)C` (centres undefined), the Potency result in [1], in [2] and in test [3] was “inactive” in each case.

Regarding `SCc1ccco1`, the Potency entry in test [1], in [2] and in [3] was “inactive” in each case.

For the compound `CN(CCCC(=O)c1cccnc1)N=O`, the Potency entry in test [1], in [2], in test [3] and in [16] was “inactive” in each case.

As for `COP(N)(=S)OC`, the Potency result in test [1], in [2], in test [3] and in [16] was “inactive” each time. In test [13], the result was inactive.

With `CCOC(=O)c1ccccc1S(=O)(=O)NC(=O)Nc1nc(Cl)cc(OC)n1`, the Potency entry in test [1], in test [2], in test [3] and in test [16] was “inactive” each time.
